Bioassay records (PubChem BioAssay)
Hck Nef HTS: human Hck-Nef kinase inhibition. AID 463187. hit rate 0.68% among 220,000. Recombinant Hck-YEEI plus Nef, Z-Lyte FRET kinase assay. inhibition, % at 20 µM. P08631;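 active = Hck-Nef kinase inhibition above about 50%, limit read from the data; inactive = inhibition below that limit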
Mcl1 Bid PPI: disrupts binding of human Mcl-1 to Bid peptide. AID 1021. TR-FRET Mcl-1/Bid-Dy647 peptide binding, 1536-well. Q07820. hit rate 0.97% among 220,000. inhibition, % at 21.7 µM;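 active = compounds that cut the binding signal by more than half at the single screening dose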;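 also: His-tagged Mcl-1 with europium anti-His antibody binding Bid BH3 peptide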
Target sequence (Q07820 whole entry, looked up): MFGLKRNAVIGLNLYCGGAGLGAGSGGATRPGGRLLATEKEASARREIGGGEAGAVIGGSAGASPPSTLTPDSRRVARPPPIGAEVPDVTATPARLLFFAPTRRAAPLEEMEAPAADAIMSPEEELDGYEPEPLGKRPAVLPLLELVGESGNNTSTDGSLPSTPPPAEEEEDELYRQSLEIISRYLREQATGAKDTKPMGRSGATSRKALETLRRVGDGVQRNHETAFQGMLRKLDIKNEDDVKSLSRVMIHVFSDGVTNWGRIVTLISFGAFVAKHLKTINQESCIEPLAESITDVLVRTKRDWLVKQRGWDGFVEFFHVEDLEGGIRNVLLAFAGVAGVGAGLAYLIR
Mcl-1 Bim block: inhibitors of Bim-Mcl-1 interaction, human; Q07820; inhibition, % at 10 µM; AID 1009; Bead-based flow cytometry, Bim peptide-Mcl-1 binding; hit rate 0.1% among 190,000; in the data active = inhibition above about 40%
Mcl1-Noxa inh: disrupts binding of human Mcl-1 to Noxa peptide; AID 1022; inhibition, % at 21.7 µM; TR-FRET Mcl-1/Noxa peptide binding, 2 h; hit rate 1.5% among 220,000; Q07820;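 active = compounds that cut the protein-peptide binding signal by more than 50% relative to plate controls in a single-dose test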;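 also: His-tagged Mcl-1 with rhodamine Noxa BH3 peptide and terbium anti-His antibody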
eIF4E-4G inh: eIF4E/eIF4G interaction inhibition in translation initiation; P63073+Q04637; inhibition, % at 21.7 µM; TR-FRET eIF4E-eIF4GI(517-606) binding, 2 h; hit rate 0.37% among 220,000;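 active = inhibition above about 30%, limit read from the data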
14-3-3 Bad PPI: disrupts binding of bovine 14-3-3 zeta to phospho-Bad peptide; TR-FRET 14-3-3zeta/Dy647-pBad peptide displacement, 1 h; inhibition, % at 21.7 µM; hit rate 0.71% among 220,000;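 active = inhibition above about 70%, limit read from the data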
Target sequence (P63103 whole entry, looked up): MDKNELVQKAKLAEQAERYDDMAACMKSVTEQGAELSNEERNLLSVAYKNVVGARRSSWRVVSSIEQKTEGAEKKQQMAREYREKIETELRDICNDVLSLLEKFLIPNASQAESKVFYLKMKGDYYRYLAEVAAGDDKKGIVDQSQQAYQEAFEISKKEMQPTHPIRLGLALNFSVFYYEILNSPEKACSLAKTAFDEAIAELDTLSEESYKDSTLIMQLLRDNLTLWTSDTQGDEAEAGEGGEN
Hck-Nef confirm: Hck-Nef kinase inhibition, confirmation; shares compounds with Hck Nef HTS; Recombinant Hck-YEEI:Nef, Z-Lyte FRET kinase assay; calls only at 10 µM; hit rate 28% among 1,300; AID 463188;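 active = average inhibition of at least 50%, with Z-scores no higher than 3 in both the phospho-tyrosine peptide and fluorescence counterscreens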
Of the large screens only hits and unclear results are named; the others gave an inactive call (follow-up assays come after a bar, where shown); [ ] = remark or other dose. In the library only some 3.5% were active in any assay of this set; here they are far more common.

O=C(CCCN1C(=O)/C(=C/c2ccco2)SC1=S)Nc1cccc(C(=O)O)c1	Hck Nef HTS 81.7 (no result: Mcl-1 Bim block) | Hck-Nef confirm inactive
O=C(Nc1cccc(-c2nc3ccccc3[nH]2)c1)c1cccc(NC(=O)c2ccco2)c1	Hck Nef HTS 73.6 | Hck-Nef confirm active
CCc1ccc(NC(=S)N2CCNC(=O)C2CC(=O)OC)cc1 (stereo not drawn)	none
Cc1ccc(NC(=O)CN2C(=O)S/C(=C\c3cccn3-c3cccc(C(=O)O)c3)C2=O)c(C)c1	Hck Nef HTS 78.3, Mcl1-Noxa inh 92.6 | Hck-Nef confirm active
O=C(Nc1ccc(S(=O)(=O)Nc2nccs2)cc1)c1ccc(=O)[nH]c1	Mcl1-Noxa inh 62
CCC(=C(c1ccc(OC)cc1)c1ccc(OC)cc1)c1cn(CC(O)CN2CCN(C)CC2)c2ccccc12 (stereo not drawn)	Hck Nef HTS 111.2, 14-3-3 Bad PPI 96.1[fluorescence artefact?] | Hck-Nef confirm inactive
CC(C)(C)c1cc(C(=O)NCc2cc(F)cc3c2OCOC3)n(Cc2ccccc2)n1	none (no result: Mcl-1 Bim block)
O=C1CSC(=S)N1/N=C/c1ccc(Cl)c([N+](=O)[O-])c1	Hck Nef HTS 80 (no result: Mcl-1 Bim block) | Hck-Nef confirm active
COc1ccc2nc(SCCN(C)C)[nH]c2c1	none
O=C(COC(=O)c1ccc(S(=O)(=O)NCc2ccco2)cc1)Nc1ccc(Cl)cn1	none
COc1ccccc1N1CCN(C(=O)CSc2nc(C)c(C)c(=O)[nH]2)CC1	Hck Nef HTS 66 | Hck-Nef confirm inactive
COc1ccccc1Nc1nc(-c2sc(NC(=O)c3ccco3)nc2C)cs1	none
COc1ccc(NC(=O)/C(C#N)=C\c2ccc(OCc3ccc(C(=O)O)cc3)c(OC)c2)cc1	Hck Nef HTS 70 | Hck-Nef confirm inactive
Cc1cc(C)cc(-c2nnc(SCC(=O)c3ccc4c(c3)OCCO4)o2)c1	none
NC(=O)c1nn(-c2ccc(Cl)cc2Cl)c(=O)cc1O	none
Cc1cccn2c(=O)c3cc(C#N)c(=NC(=O)c4ccncc4)n(CCCOC(C)C)c3nc12	none
COc1ccccc1COCC(O)CNCC1(N2CCCCC2)CCCCC1 (stereo not drawn)	Mcl1 Bid PPI 62
CCOC(=O)c1ccc2nc(Nc3nc4ccc(F)cc4s3)sc2c1	none
O=C(Oc1ccc(-c2cnc3ccccc3n2)cc1)c1cc([N+](=O)[O-])ccc1Cl	Hck Nef HTS 52.7 | Hck-Nef confirm active
COc1ccc(CCNC(=O)c2ccc3nc(-c4ccco4)c(-c4ccco4)nc3c2)cc1OC	Mcl1-Noxa inh 99.3
CCCCNS(=O)(=O)c1ccc(NC(=O)c2c(-c3ccccc3Cl)noc2C)cc1	none
CC(O)C(C(=O)OCc1ccc([N+](=O)[O-])cc1)N1C(=O)c2ccccc2C1=O (stereo not drawn)	Hck Nef HTS 70.7 | Hck-Nef confirm inactive
C/C(N)=C(/C#N)C(=O)CSc1nc2ccccc2c(=O)n1Cc1ccc(C)cc1	Hck Nef HTS 55 | Hck-Nef confirm inactive
O=C(N/N=C\c1coc2ccccc2c1=O)c1ccco1	Hck Nef HTS 83 (no result: Mcl-1 Bim block) | Hck-Nef confirm active
CCC/C=N/NC(=O)c1ccc(F)cc1	none
O=C1CCC(=O)N1c1ccc(-c2nc3sc4c(c3c(=O)o2)CCC4)cc1	none (no result: Mcl-1 Bim block)
O=C(COC(=O)c1ccc2c(c1Cl)C(=O)c1ccccc1C2=O)NC1CC1	none
O=C(Cn1c(O)c(/C=C2\C=Nc3ccccc32)sc1=O)N1CCOCC1	none
Cc1ccc(C2=NOC(=O)/C2=C\C=C\c2ccccc2)cc1	Hck Nef HTS 56 | Hck-Nef confirm inactive
N=C1S/C(=C\c2ccc(-c3cccc(Cl)c3)o2)C(=O)N1c1nccs1	Hck Nef HTS 51, Mcl1 Bid PPI 91, Mcl1-Noxa inh 88, 14-3-3 Bad PPI 74[fluorescence artefact?] | Hck-Nef confirm inactive
O=[N+]([O-])c1ccc(-c2nn(-c3ccccc3)cc2/C=N/n2c(-c3ccncc3)n[nH]c2=S)cc1	Hck Nef HTS 53.6, Mcl1-Noxa inh 51.5 (no result: Mcl-1 Bim block) | Hck-Nef confirm inactive
CC(=O)Nc1ccc(-c2csc(NC(=O)C3CCN(S(=O)(=O)c4cccs4)CC3)n2)cc1	none
CCN1/C(=C\C=C2\C(=O)N(C)C(=S)N2C)Sc2ccccc21	Hck Nef HTS 72 | Hck-Nef confirm inactive
Cc1ccccc1OCC(=O)Nc1ccc2c(c1)Cc1ccccc1-2	none
O=c1oc2c(O)c(O)cc3c(=O)oc4c(O)c(O)cc1c4c23	Mcl1 Bid PPI 76, Mcl1-Noxa inh 86, eIF4E-4G inh 56[fluorescence artefact?], 14-3-3 Bad PPI 98[fluorescence artefact?]
CCOC(=O)N1CCC(NS(=O)(=O)c2ccc(C#N)cc2)CC1	none (no result: Mcl-1 Bim block)
CCCN(CCC)S(=O)(=O)c1ccc(C(=O)OCCN2C(=O)c3cccc4c(N5CCOCC5)ccc(c34)C2=O)cc1	eIF4E-4G inh 31[fluorescence artefact?]
CCOC(=O)c1c(NC(=O)CN2CCCc3ccccc32)sc(C)c1CC	none
Cn1cc(Cl)c(C(=O)Nc2nc3ccc(Cl)cc3s2)n1	none
N#C/C(=C\c1ccccc1OCc1ccc(C(=O)O)cc1)C(=O)Nc1ccc(O)cc1	Hck Nef HTS 69 | Hck-Nef confirm inactive
CCCCN(C(=O)Cn1ncc(Cl)c(Cl)c1=O)c1c(N)n(CC(C)C)c(=O)[nH]c1=O	Hck Nef HTS 65.8, Mcl1-Noxa inh 65.9 (no result: Mcl-1 Bim block) | Hck-Nef confirm active
CCOc1ccc(N2CC(C(=O)Nc3c(C)n(C)n(-c4ccccc4)c3=O)CC2=O)cc1 (stereo not drawn)	none
COc1ccc(C2=Nc3cccc4cccc(c34)N2)cc1	none
Cc1cc(C)n(C(=O)c2cc(F)c(F)cc2C)n1	none
O=C(CNC(=O)c1cccs1)OCC(=O)c1ccccc1Cl	none
OCC1(Cc2cccc(Cl)c2)CCCN(Cc2cnn(-c3ccccc3)c2)C1 (stereo not drawn)	none
O=C(Nc1ccc(-c2nc3ccccc3[nH]2)cc1)c1c(F)c(F)c(F)c(F)c1F	Hck Nef HTS 112.0 | Hck-Nef confirm inactive
COc1ccc(CNC(=O)Cn2ncn3c(cc4ccccc43)c2=O)cc1	none (no result: Mcl-1 Bim block)
CCn1c(=N)c(C(N)=O)cc2c(=O)n3cccc(C)c3nc21	Hck Nef HTS active (no result: Mcl1 Bid PPI, Mcl-1 Bim block, Mcl1-Noxa inh, eIF4E-4G inh, 14-3-3 Bad PPI)
O=C(C(c1ccccc1)c1ccccc1)N1CCN(Cc2ccccn2)CC1	14-3-3 Bad PPI 71
CCN1CCN(Cc2ccc(NC(=O)c3ccc(C)c(NC(=O)c4cc(-c5ccc(Br)cc5)n[nH]4)c3)cc2C(F)(F)F)CC1	Hck Nef HTS 95.9 (no result: Mcl-1 Bim block) | Hck-Nef confirm active
COC(=O)c1sc(NC(=O)/C=C/c2ccccc2Cl)nc1C	Hck Nef HTS 66 | Hck-Nef confirm inactive
COCC1=C(C(=O)OC)C(c2ccco2)n2ncnc2N1 (stereo not drawn)	none (no result: Mcl-1 Bim block)
O=C(Nc1ccc2c(c1)OCCO2)c1cc(-c2ccccn2)nc2ccc(Br)cc12	Hck Nef HTS 78.1 | Hck-Nef confirm inactive
Fc1ccc(/C=C\c2nccc3c2[nH]c2ccccc23)cc1	none
COc1cccc(C(=O)N2CCN(C3CCC(c4ccccc4)CC3)CC2)c1OC (stereo not drawn)	Mcl1 Bid PPI 55
CCOC(=O)Nc1ccc2c(c1)N(C(=O)N1CCN(C)CC1)c1ccccc1CC2	none
COc1ccccc1C(=O)Oc1cc(N)n(S(=O)(=O)c2ccc(C)cc2)n1	Hck Nef HTS 94 | Hck-Nef confirm active
CCCCc1nc2ccccc2c(NC(=O)CN(CC)CC)c1CCC	Mcl1 Bid PPI 50.6, 14-3-3 Bad PPI 74.0
CCN(CC)CCN1C(=O)C(=O)/C(=C(/O)c2ccc(C)cc2)C1c1cccnc1 (stereo not drawn)	eIF4E-4G inh 97.3 (no result: Mcl-1 Bim block)
O=S(=O)(c1cccc(-c2nnc3n2CCCCC3)c1)N1CCCC1	none
O=C(Nc1ccc(S(=O)(=O)Nc2nccs2)cc1)c1cc(-c2ccccn2)nc2ccccc12	Hck Nef HTS 51.3 | Hck-Nef confirm inactive
COc1ccc(C(=O)CSc2nnc(-c3ccco3)c(-c3ccco3)n2)cc1	Hck Nef HTS 85.0, Mcl1 Bid PPI 53.6, Mcl1-Noxa inh 90.2 | Hck-Nef confirm inactive
